This is part of a sample that, as a whole, favours compounds with a hit. Of some 79,000 tested, about 15% had one in any assay. Calls of active or inactive are those of the source. No stated cut-off is given here; in the data, active means growth inhibition above about 70%; inactive means the rest.

This experiment in a line: NCI Yeast Anticancer Drug Screen. Data for the sgs1 mgt1 strain (AID 161).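 Further: 0% = growth of cultures given vehicle only.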 The following applies: S. cerevisiae sgs1 mgt1 strain, at 50.0 µM, stronger effect = higher value. Put shortly:
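Mutant yeast exposed to compound; growth scored against vehicle-only wells.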
As to `Oc1ccc2nccnc2c1`, the growth inhibition is 10.2% (inactive).

With `CCC1(COC(NC(=O)c2ccccc2)(C(F)(F)F)C(F)(F)F)COC1`, the growth inhibition is -32.2% (inactive). Under `CCOC(=O)CC1(O)Oc2cc3c(cc2C(c2cc(OC)c(OC)c(OC)c2)C1C(=O)OCC)OCO3` (stereo not drawn) stands -21.6% (inactive); under `CC(=O)/C(C)=C\C1C(C)=CCCC1(C)C` (stereo not drawn), -27.8% (inactive).

As for `C1=CC2CCC1C1CSCC21` (stereo not drawn), the growth inhibition is -8.95% (inactive). For `Nc1nc2ncc(=O)[nH]c2c(=O)[nH]1`, the growth inhibition is -8.55% (inactive). Regarding `COc1ccc2c(c1)OC(OC)(c1ccc(OC)c(OC)c1)C(O)(OC)C2=O` (stereo not drawn), the growth inhibition is 27.6% (inactive). Turning to `COC(=O)C1C(C)C1c1ccc2c(c1)OCO2` (stereo not drawn), the growth inhibition is -0.7% (inactive).

On to `CSc1nc2c(cnn2C)c(=O)[nH]1`, for which the growth inhibition was 3.3% (inactive).

For `O=C(Nc1ccc(F)cc1)Nc1ccc(I)cc1`, the growth inhibition is 5.6% (inactive).

For `CN(C)c1ccc(/C=N/N=C2\C(=O)Nc3c(Cl)cc(Cl)cc32)cc1`, the growth inhibition was 56.8% (inactive).

As to `O=C(Nc1cc(-c2ccccc2)nn1-c1ccccc1)c1ccc(Cl)cc1`, the growth inhibition was -17.8% (inactive).

In the case of `O=C(O)c1cnc2cc3c(cc2c1Nc1cccc(Cl)c1)OCO3`, the growth inhibition is 4.45% (inactive). Regarding `O=C(NCCN1CCOCC1)c1ccc(C(=O)NCCN2CCOCC2)cc1`, the growth inhibition is 32.6% (inactive). In the case of `OCC1NC(COC2OC(CO)C(O)C(O)C2O)C(O)C(O)C1O` (stereo not drawn) it was -19% (inactive); in that of `CC(C)Sc1nc(NC(=O)N(C)N=O)cc(=O)[nH]1`, 19.6% (inactive); in that of `S=C(S)NCCCn1ccnc1`, -14.8% (inactive). For the compound `C=Cc1ccc(C[n+]2cccc(C(N)=O)c2)cc1`, the growth inhibition was -2.95% (inactive).

The values are drawn from PubChem BioAssay (NCI).
